Measured values as given in PubChem BioAssay.
This is one part of the list. Activity calls are given as the source filed them.

What was measured:
[1] = target: Inward rectifier potassium channel 2 (Mus musculus) (UniProt P35561); experiment: mouse Kir2.1 channel blockers, retest, confirmation, cell-based, FluxOR thallium flux, duplicate (AID 2032;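 active = Primary-screen hit whose thallium flux fell at least 3 control SD below untreated wells in both duplicates, with normal baseline fluorescence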); conditions: Kir2.1-expressing cells, FluxOR thallium flux fluorescence, at 10 µM; hits give low values
[2] = nonspecific thallium flux effects in parental HEK293 cells, confirmation, counter-screen for Kir2.1 inhibitor project, cell-based, FluxOR thallium flux, duplicate, single concentration (AID 2105;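 active = dye signal at least 3 control SD above or below untreated wells in both duplicates, raw fluorescence within 3, either direction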;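 for FluxOR signal as % of negative control (100 = no effect): percent is based on the flux ratio of peak minus minimum fluorescence over baseline F0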); conditions: FluxOR thallium flux fluorescence, at 10 µM; 0% = unstimulated blank wells
[3] = target: Voltage-gated inwardly rectifying potassium channel KCNH2 (Homo sapiens) (UniProt Q12809); experiment: hERG channel inhibition, counter-screen for Kir2.1 inhibitor project, cell-based, thallium flux (AID 2236); conditions: hERG-expressing cells, at 10 µM; hits give high values;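 note: host cells are CHO cells stably expressing hERG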
[4] = target: Potassium channel subfamily K member 9 (Homo sapiens) (UniProt Q9NPC2); experiment: KCNK9 channel inhibition, selectivity assay for Kir2.1 inhibitor project, cell-based (AID 2329); conditions: KCNK9-expressing cells, ion flux inhibition, at 10 µM; hits give high values
[5] = target: Inward rectifier potassium channel 2 (Mus musculus) (UniProt P35561); experiment: mouse Kir2.1 channel blockers, Kir2.1 inhibitor project, cell-based, secondary, automated electrophysiology (AID 463252); conditions: Kir2.1 cells, automated patch-clamp current inhibition, at 25 µM; hits give high values
[6] = target: Short transient receptor potential channel 4 (Mus musculus) (UniProt Q9QUQ5); experiment: mouse TRPC4 membrane potential modulation by TRPC6 hits, confirmation, selectivity assay for TRPC6 inhibitor project, cell-based, second specificity screen, HEK293 TRPC4/mu-opioid (AID 2776;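 active = compounds whose fluorescence signal differed from control wells by over 3 SD, either direction, in both duplicate plates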); conditions: HEK293 TRPC4/MOR, membrane potential dye fluorescence, at 10 µM, channel activated by saturating DAMGO dose; hits give high values
[7] = test system: transient receptor potential cation channel C4 (TRPC4), mouse; experiment: mouse TRPC4 modulation by TRPC6 hits, confirmation, selectivity assay for TRPC6 inhibitor project, cell-based, HEK293 TRPC4/mu-opioid, membrane potential dye (AID 2777;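 active = rise or fall in signal beyond 3 SD of buffer-only wells in both replicate plates, either sign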;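 note: integrated kinetic ratio of fluorescence range over baseline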); conditions: membrane potential fluorescence, at 10 µM
[8] = nonspecific membrane potential effects, parental HEK293, confirmation, counter-screen for TRPC6 inhibitor project, cell-based, second counter screen (AID 2779;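 active = membrane potential signal moving either way by over 3 SD of the maximum-effect control, in both duplicate plates, meaning non-specific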); conditions: parental HEK293 membrane potential dye fluorescence; at 10 µM; maximal acetylcholine challenge after compound addition
[9] = membrane potential modulation in parental HEK293, confirmation, counter-screen for TRPC6 inhibitor project, cell-based (AID 2780;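 active = membrane potential signal shifting up or down by more than 3 SD of buffer-only wells, on both duplicate plates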;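 note: plate controls were buffer EC0 wells for no effect and acetylcholine ECmax wells for full effect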); conditions: parental HEK293 membrane potential dye fluorescence; at 10 µM
[10] = target: Short transient receptor potential channel 6 (Mus musculus) (UniProt Q61143); experiment: mouse TRPC6 channel inhibitors, confirmation, HEK293 cells, membrane potential dye, duplicate (AID 488960;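 active = fluorescence ratio falls more than 5 SD below the full-stimulation control mean, in both duplicate runs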); conditions: ACh-evoked depolarization, at 10 µM; hits give high values
[11] = target: Short transient receptor potential channel 6 (Mus musculus) (UniProt Q61143); experiment: mouse TRPC6 channel activators, confirmation, HEK293 cells, membrane potential dye, duplicate (AID 488961;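 active = ratio signal rise beyond 5 SD above unstimulated control wells' mean, seen in both duplicate runs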); conditions: HEK293-TRPC6 membrane potential dye fluorescence, FDSS, at 10 µM; hits give high values
[12] = nonspecific thallium flux increase in parental CHO-K1, confirmation, counter-screen for KCNQ2 potentiator project, cell-based, FluxOR thallium flux, duplicate (AID 2282;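 active = signal rise of at least 3 SD above the untreated control mean, in both duplicate wells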;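 note: counter screen of KCNQ2 potentiator hits so any rise reflects channel-independent effects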); conditions: parental CHO-K1 cells, FluxOR thallium flux fluorescence; at 10 µM; hits give high values; zero = vehicle mean+3SD, 100% = vehicle-minus-blank window
[13] = target: Potassium voltage-gated channel subfamily KQT member 1 (Homo sapiens) (UniProt P51787); experiment: human KCNQ1 channel potentiation off-target, confirmation, selectivity assay for KCNQ2 potentiator project, cell-based, CHO, FluxOR thallium flux (AID 2283;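 active = fluorescence ratio rise of at least 3 SD of vehicle wells above their mean, in both replicate wells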;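 note: 0% = vehicle mean plus 3 SD and 100% = vehicle minus unstimulated blank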); conditions: CHO KCNQ1 stable, FluxOR thallium flux fluorescence; at 10 µM; hits give high values; beyond 3SD, as % of vehicle-control signal
[14] = target: Potassium voltage-gated channel subfamily KQT member 2 (Rattus norvegicus) (UniProt O88943); experiment: rat KCNQ2 channel potentiators, confirmation, cell-based, CHO, FluxOR thallium flux, duplicate (AID 2287;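 active = fluorescence ratio rising 3 SD or more over the vehicle control mean in both replicates, plus primary screen hit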;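 note: peak minus minimum thallium fluorescence divided by baseline after K/Tl stimulus; 0% = vehicle mean plus 3 SD and 100% = vehicle minus unstimulated blank difference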); conditions: CHO-KCNQ2 cells, FluxOR thallium flux fluorescence; at 10 µM; hits give high values
[15] = target: Inward rectifier potassium channel 2 (Mus musculus) (UniProt P35561); experiment: PubChem AID 2345; conditions: HEK293 Kir2.1, FluxOR thallium flux fluorescence; at 10 µM; hits give high values;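 note: 0% = vehicle mean plus 3 SD and 100% = vehicle minus no-stimulus blank window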
[16] = target: Potassium voltage-gated channel subfamily KQT member 2 (Rattus norvegicus) (UniProt O88943); experiment: potentiators of retigabine-insensitive KCNQ2 W236L, mechanism study for KCNQ2 potentiator project, cell-based, rat KCNQ2 W236L, CHO, automated patch clamp (AID 2558;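 active = current increase at least 3 SD of the untreated controls above them in both duplicate recordings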); conditions: at 25 µM; outcome: automated patch clamp current
[17] = thallium flux activation in parental CHO cells, counter-screen for KCNQ1 potentiator project (AID 493006;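 active = duplicate-averaged activation above buffer control mean plus 5 SD of those controls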;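 note: fluorescence ratio of max minus min over baseline after K+ and Tl+ depolarization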); conditions: parental CHO-K1 cells, FluxOR thallium flux, at 10 µM; hits give high values
[18] = target: Potassium voltage-gated channel subfamily KQT member 1 (Homo sapiens) (UniProt P51787); experiment: KCNQ1 potassium channel potentiators, confirmation, FluxOR thallium flux, CHO cells, duplicates (AID 493007;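 active = potentiation averaged over duplicate wells exceeding buffer-only control mean by more than 3 SD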;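 note: 0% = buffer-only wells and 100% = R-L3 activator control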); conditions: KCNQ1 cell line, FluxOR thallium flux fluorescence, at 10 µM; hits give high values, % of reference activator effect, buffer zero
[19] = target: Potassium voltage-gated channel subfamily KQT member 2 (Rattus norvegicus) (UniProt O88943); experiment: rat KCNQ2 channel potentiation, selectivity assay for KCNQ1 potentiator project, KCNQ2-CHO-K1 cells (AID 493009;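 active = mean duplicate potentiation above the buffer control mean plus 5 SD of buffer wells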;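 note: assay conditions were tuned for KCNQ1 rather than KCNQ2 modulators; signal is max minus min fluorescence divided by baseline after thallium stimulus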); conditions: FluxOR thallium flux fluorescence, at 10 µM; hits give high values, scaled: buffer 0, activator control 100
[20] = target: Potassium voltage-gated channel subfamily KQT member 1 (Homo sapiens) (UniProt P51787); experiment: KCNQ1 channel current potentiators, confirmation, orthogonal assay for KCNQ1 potentiator project, IonWorks patch clamp, KCNQ1-CHO cells (AID 493184;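 active = current rise at least 3 SD above the untreated control mean in each of two repeat wells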); conditions: automated patch clamp current, at 10 µM; hits give high values

Sequence of Inward rectifier potassium channel 2 (Mus musculus) (P35561 whole entry, looked up): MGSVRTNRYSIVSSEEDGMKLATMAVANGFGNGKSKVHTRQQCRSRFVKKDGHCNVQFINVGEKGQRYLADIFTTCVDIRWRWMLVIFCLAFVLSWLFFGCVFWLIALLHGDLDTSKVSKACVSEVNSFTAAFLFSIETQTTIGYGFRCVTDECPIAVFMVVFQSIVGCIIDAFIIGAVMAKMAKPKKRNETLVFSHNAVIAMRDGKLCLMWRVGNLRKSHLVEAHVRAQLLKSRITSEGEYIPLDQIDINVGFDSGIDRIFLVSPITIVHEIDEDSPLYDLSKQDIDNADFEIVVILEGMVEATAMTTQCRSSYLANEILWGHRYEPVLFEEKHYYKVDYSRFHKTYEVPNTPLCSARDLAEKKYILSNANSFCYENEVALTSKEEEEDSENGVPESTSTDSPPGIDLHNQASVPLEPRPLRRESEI
Sequence of Potassium voltage-gated channel subfamily KQT member 1 (Homo sapiens) (P51787 whole entry, looked up): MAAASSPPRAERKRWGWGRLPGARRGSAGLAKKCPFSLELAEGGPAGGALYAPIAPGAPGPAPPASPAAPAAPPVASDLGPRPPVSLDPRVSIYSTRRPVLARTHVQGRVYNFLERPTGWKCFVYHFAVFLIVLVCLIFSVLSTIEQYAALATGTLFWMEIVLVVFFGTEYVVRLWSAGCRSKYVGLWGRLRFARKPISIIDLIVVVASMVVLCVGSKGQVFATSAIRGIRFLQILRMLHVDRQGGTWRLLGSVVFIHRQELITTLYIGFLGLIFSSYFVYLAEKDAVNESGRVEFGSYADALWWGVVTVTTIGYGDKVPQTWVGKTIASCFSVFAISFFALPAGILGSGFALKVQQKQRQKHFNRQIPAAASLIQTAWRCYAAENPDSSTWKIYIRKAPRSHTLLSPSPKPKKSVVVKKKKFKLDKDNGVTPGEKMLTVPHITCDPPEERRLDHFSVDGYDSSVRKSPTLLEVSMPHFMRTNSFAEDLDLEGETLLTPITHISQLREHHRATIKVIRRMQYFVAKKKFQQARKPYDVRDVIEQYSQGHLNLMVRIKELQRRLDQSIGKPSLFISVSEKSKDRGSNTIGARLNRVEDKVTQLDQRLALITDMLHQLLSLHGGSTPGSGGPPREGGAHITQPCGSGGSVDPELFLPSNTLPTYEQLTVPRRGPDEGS
Sequence of Short transient receptor potential channel 6 (Mus musculus) (Q61143 whole entry, looked up): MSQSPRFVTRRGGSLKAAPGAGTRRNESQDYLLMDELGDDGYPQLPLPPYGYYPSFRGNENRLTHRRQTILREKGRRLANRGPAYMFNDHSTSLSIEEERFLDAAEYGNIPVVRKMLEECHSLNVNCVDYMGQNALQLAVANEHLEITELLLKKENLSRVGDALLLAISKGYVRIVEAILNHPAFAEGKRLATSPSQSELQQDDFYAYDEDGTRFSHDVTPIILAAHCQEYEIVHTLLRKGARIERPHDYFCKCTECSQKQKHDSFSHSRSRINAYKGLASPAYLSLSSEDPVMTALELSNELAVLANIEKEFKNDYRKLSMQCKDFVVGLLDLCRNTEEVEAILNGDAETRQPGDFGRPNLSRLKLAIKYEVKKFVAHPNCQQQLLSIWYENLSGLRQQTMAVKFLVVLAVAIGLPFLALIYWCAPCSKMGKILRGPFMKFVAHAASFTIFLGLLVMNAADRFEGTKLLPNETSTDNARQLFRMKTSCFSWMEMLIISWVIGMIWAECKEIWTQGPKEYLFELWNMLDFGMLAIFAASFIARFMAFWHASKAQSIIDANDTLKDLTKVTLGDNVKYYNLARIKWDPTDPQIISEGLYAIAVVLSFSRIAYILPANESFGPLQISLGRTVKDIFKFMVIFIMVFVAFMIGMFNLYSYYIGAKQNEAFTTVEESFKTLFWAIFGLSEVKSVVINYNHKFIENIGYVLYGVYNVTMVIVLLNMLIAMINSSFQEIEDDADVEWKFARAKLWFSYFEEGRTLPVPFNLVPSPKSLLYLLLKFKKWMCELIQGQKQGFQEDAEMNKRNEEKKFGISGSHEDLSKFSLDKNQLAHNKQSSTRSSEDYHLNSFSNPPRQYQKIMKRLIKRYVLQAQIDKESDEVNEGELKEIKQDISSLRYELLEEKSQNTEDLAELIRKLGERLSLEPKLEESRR
Sequence of Voltage-gated inwardly rectifying potassium channel KCNH2 (Homo sapiens) (Q12809 whole entry, looked up): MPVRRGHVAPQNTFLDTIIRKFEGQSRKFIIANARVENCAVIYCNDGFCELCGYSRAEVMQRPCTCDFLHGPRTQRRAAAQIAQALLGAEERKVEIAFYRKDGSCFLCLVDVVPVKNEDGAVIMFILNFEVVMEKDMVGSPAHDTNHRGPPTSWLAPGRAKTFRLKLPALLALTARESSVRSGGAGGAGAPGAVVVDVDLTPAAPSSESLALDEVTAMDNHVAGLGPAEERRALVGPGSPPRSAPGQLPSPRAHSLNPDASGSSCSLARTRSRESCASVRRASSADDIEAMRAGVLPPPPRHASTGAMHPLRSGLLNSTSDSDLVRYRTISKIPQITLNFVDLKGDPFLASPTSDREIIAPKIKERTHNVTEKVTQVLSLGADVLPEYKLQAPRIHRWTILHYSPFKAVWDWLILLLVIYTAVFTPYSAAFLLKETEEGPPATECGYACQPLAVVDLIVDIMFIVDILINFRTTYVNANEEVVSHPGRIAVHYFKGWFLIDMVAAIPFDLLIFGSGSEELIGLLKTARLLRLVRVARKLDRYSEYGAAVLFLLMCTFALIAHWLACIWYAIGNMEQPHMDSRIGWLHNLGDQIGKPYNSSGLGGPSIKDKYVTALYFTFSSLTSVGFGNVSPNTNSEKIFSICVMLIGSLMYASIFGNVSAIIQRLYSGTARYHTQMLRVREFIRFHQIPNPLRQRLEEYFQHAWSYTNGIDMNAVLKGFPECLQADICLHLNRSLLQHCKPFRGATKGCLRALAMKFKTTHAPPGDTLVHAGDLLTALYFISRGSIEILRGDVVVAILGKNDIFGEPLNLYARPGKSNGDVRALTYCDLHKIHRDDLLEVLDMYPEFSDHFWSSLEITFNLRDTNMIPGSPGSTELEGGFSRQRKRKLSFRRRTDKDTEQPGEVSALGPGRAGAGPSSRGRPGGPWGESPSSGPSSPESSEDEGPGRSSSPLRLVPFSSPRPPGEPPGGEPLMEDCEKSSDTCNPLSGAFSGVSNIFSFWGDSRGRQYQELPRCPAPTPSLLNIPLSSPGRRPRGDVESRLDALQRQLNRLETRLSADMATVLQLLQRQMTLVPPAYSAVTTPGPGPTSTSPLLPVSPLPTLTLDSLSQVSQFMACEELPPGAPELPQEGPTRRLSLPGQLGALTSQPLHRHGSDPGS
Sequence of Short transient receptor potential channel 4 (Mus musculus) (Q9QUQ5 whole entry, looked up): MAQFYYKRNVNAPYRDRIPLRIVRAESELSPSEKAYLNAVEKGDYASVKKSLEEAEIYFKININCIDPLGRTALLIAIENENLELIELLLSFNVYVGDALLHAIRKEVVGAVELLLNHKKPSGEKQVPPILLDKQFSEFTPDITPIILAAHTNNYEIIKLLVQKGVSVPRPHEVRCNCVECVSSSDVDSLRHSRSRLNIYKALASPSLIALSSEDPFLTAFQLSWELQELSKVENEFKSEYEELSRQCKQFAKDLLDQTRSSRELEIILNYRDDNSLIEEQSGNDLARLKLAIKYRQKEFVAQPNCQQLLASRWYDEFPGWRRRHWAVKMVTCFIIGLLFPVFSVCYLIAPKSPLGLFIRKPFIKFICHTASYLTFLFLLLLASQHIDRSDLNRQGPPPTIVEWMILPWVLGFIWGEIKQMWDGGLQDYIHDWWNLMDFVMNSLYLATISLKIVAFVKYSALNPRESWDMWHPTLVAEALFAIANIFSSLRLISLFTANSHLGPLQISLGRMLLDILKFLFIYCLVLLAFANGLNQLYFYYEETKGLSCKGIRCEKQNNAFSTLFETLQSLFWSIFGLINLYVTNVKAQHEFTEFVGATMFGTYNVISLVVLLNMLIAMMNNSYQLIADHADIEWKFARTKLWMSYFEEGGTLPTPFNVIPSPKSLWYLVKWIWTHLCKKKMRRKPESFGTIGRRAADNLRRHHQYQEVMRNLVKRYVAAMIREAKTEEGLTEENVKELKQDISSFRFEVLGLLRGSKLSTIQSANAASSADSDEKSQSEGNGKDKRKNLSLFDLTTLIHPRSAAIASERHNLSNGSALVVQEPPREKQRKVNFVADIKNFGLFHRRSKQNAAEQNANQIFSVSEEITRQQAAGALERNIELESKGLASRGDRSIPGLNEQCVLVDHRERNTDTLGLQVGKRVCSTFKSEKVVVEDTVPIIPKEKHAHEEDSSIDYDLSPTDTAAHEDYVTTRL

C=CCc1cc(S(=O)(=O)c2ccc(O)c(CC=C)c2)ccc1O
inactive: outcome [2] | outcome [3] | outcome [5]
active: Tl flux remaining, % of negative control (hits give low values) [1] 40.5% | inhibition [4] 79%

COc1ccc(C(O)(C2CCCCC2)C(CN2CCCC2)c2ccccc2)cc1 (stereo unspecified)
active: Tl flux remaining, % of negative control (hits give low values) [1] 49%
inactive: outcome [2] | outcome [3] | outcome [4] | outcome [5]

Cc1cc2oc3ccc(NCCC4CCCN4C)cc3c(=O)c2cc1C (stereo unspecified)
active: FluxOR signal as % of negative control (100 = no effect) [2] 67.5% | inhibition [6] 63% | activity change, negative = inhibition [7] 8.34% | membrane potential signal change [9] 5.47%
inactive: outcome [1] | outcome [8] | outcome [10] | outcome [11]

CCn1c(O)c(N=NC2=NC(=O)CS2)c2cc(C)ccc21
inactive: outcome [1] | activity increase over 3SD of controls [12] -1.5% | activation over 3SD threshold [13] -22.6% | activity over 3SD threshold [15] -27.4% | outcome [16] | outcome [20]
active: FluxOR signal as % of negative control (100 = no effect) [2] 160% | potentiation, less the hit threshold [14] 0.3% | activation [17] 244% | potentiation [18] 112% | potentiation [19] 310%

Cc1ccc(NC(=O)C2CC2c2ccccc2)cc1 (stereo unspecified)
inactive: outcome [1] | outcome [2] | activity over 3SD threshold [15] -35.9% | outcome [16]
active: activity increase over 3SD of controls [12] 58.6% | activation over 3SD threshold [13] 64.2% | potentiation, less the hit threshold [14] 26.2%
